Rows were chosen to be rich in hits. Some 0.4% of all compounds tested hit in one or more screens of this group.
EPAC1 agonist = qHTS for Agonist of cAMP-regulated guanine nucleotide exchange factor 3 (EPAC1): primary screen | EPAC1 agonist qHTS, biochemical assay; response scale: 100% = response to 6.5 mM cAMP | Potency, µM (doses to about 154 µM), most hits filed as activators | actives 0.073% (n = 360,000); also: nearly all actives have a fitted effect of over 60% in size
Target sequence (O95398 whole entry, looked up): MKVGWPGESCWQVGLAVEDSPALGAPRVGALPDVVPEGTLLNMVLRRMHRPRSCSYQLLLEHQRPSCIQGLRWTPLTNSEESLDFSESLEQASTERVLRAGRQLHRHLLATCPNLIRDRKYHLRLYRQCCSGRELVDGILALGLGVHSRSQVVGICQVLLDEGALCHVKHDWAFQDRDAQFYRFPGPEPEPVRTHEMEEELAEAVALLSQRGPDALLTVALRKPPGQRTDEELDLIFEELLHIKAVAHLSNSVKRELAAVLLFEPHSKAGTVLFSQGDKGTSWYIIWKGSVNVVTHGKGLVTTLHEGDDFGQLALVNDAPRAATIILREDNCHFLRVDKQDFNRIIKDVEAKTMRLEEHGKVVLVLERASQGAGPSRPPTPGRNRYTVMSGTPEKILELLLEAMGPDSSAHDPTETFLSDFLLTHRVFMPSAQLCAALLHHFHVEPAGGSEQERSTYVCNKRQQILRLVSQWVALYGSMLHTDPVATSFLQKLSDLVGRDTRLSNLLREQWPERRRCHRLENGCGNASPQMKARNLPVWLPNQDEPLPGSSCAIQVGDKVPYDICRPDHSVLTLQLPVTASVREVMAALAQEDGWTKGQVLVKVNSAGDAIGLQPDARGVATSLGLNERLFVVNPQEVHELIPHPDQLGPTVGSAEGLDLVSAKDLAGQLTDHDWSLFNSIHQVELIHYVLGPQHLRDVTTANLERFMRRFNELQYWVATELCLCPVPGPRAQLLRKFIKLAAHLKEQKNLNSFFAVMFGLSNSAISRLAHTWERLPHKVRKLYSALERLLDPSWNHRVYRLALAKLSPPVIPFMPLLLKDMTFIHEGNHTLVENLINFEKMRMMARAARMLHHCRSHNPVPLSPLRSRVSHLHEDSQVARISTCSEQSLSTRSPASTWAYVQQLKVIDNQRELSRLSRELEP
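Compounds were pinned as a concentration titration into mixtures of EPAC1 (100 nM), BODIPY-GDP-loaded Rap1B (250 nM) and GDP (50 uM). After 5 min at room temperature, fluorescence was followed for 30 min; activity was scaled to 6.5 mM cAMP.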
B2AR arrestin = qHTS assay of beta-arrestin-biased ligands of beta2-adrenergic receptor; Beta-2 adrenergic receptor (Homo sapiens), P07550; beta-arrestin recruitment to beta2AR, cell-based reporter; Potency, µM (highest dose often 46.1 µM), actives largely listed as activators; actives 0.02% (n = 330,000); AID 492947, 2010; also: nearly all actives have a fitted effect of over 65% in size
EPAC2 ag = qHTS for Agonist of cAMP-regulated guanine nucleotide exchange factor 4 (EPAC2): primary screen; EPAC2 activation, biochemical qHTS; response scale: 100% = 6.5 mM cAMP response; Potency, µM (series often up to 154 µM), hits mostly activators; actives 0.079% (n = 360,000); AID 720711, 2013; also: nearly all actives have a fitted effect of over 50% in size
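Guanine nucleotide exchange by EPAC2 is measured as reduced fluorescence of BODIPY-GDP once it is released from 250 nM Rap1B. Plates are read kinetically for 30 min at room temperature; results are scaled to 6.5 mM cAMP.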
EPAC1 antagonist = qHTS for Antagonist of cAMP-regulated guanine nucleotide exchange factor 3 (EPAC1): primary screen | Rap guanine nucleotide exchange factor 3 (Homo sapiens), O95398 | EPAC1 GEF assay, Rap1b-BODIPY-GDP exchange fluorescence | Potency, µM (top dose mostly 115 µM), hits mostly inhibitors | actives 0.14% (n = 360,000); also: nearly all actives have a fitted effect of over 50% in size
EPAC2 antag = qHTS for Antagonist of cAMP-regulated guanine nucleotide exchange factor 2 (EPAC2): primary screen; Rap guanine nucleotide exchange factor 4 (Homo sapiens), Q8WZA2; EPAC2 GEF exchange of Rap1B-BODIPY-GDP, fluorescence; Potency, µM (doses to about 114 µM), usual class: inhibitors; actives 0.18% (n = 360,000); also: nearly all actives have a fitted effect of over 45% in size
Of the large screens only hits and unclear results are named; the others gave an inactive call. Calls follow the shape of the dose curve; as a rule, active = well fitted curve in the direction sought with a large enough effect; inconclusive = small, poorly fitted or top-dose-only effect, or another doubt; inactive = no such curve, though single readings can be large; an effect the other way counts as inactive or inconclusive.

COc1ccc2c3c(cccc13)C(=O)CC2	EPAC1 agonist 100µM, EPAC2 ag 112µM
CCCC(=O)OC1CC(C)N(C(=O)c2ccccc2)c2ccc(C)cc21 (stereo unspecified)	EPAC2 antag 25µM
O=C(CNc1ccc(Cl)c(C(F)(F)F)c1)N1CCN(S(=O)(=O)c2ccccc2)CC1	none (no result: B2AR arrestin)
COc1ccc(N2CCN(C(=O)CCc3ccccc3OC)CC2)cc1	EPAC1 antagonist 89µM
O=C(O)c1ccccc1-c1ccc(/C=C/c2cc(C(F)(F)F)[nH]c(=O)n2)o1	EPAC1 agonist 56µM, EPAC2 ag 100µM
Nc1ccc2nc3c(=O)n(CCc4ccccc4)c(=O)[nH]c3nc2c1	EPAC1 agonist 112µM, EPAC2 ag 63µM
N=C1/C(=C/c2cccs2)C(=O)N=C2SN=C(SCc3ccccc3)N12	EPAC1 antagonist 79µM
COc1ccc(S(=O)(=O)Nc2cc(Sc3ncn[nH]3)c(O)c3ccccc23)cc1	none (no result: EPAC1 agonist, EPAC2 ag, EPAC1 antagonist, EPAC2 antag)
COc1cc(CN2C(=O)C(C)ON=C2c2ccccc2F)cc(OC)c1 (stereo unspecified)	EPAC2 antag 32µM (no result: B2AR arrestin)
O=C(Cn1ccc(=O)[nH]c1=O)NCCO	none
Cc1c(NC(=O)C(C)OC(=O)c2ccc(NC(=O)CC#N)cc2)c(=O)n(-c2ccccc2)n1C (stereo unspecified)	none
COC(=O)c1cc(S(=O)(=O)N2CCN(c3ccc(C(C)=O)cc3)CC2)c[nH]1	none
CCCN(CCC)C(=O)Cn1c(=O)c2ccccc2n2c(=S)sc(-c3ccccc3C)c12	none
CC(=O)N1c2ccc(C)cc2C(c2ccccc2)CC1C (stereo unspecified)	none
COc1cccc(OCCOc2ccc(/C=C3\C(=N)N4N=C(S(C)(=O)=O)SC4=NC3=O)cc2OC)c1	EPAC1 antagonist 70.8µM
COc1cc(CNc2ccc(O)cc2)cc(Br)c1OCc1ccccc1	B2AR arrestin inconclusive, EPAC1 antagonist 40µM, EPAC2 antag inconclusive
O=C(COC(=O)/C=C/c1cccs1)Nc1ccc(Cl)cc1F	none
CC1CCC2=NN(C(=O)c3ccco3)C(O)(C(F)(F)F)C2C1 (stereo unspecified)	EPAC2 antag 50.1µM
Cc1cccc(C)c1-n1c(C)cc(/C=N\Nc2ccc([N+](=O)[O-])cn2)c1C	EPAC2 ag 3.98µM
O=c1[nH]c2ccccc2nc1/C=C(\O)c1cccs1	EPAC1 agonist 100µM, EPAC2 ag inconclusive
Brc1ccc(-c2csc(-c3c[nH]c4ccccc34)n2)cc1	EPAC2 ag 39.8µM
O=S(=O)(O)c1cc(O)c2cc(Nc3ccccc3)ccc2c1	EPAC1 antagonist inconclusive (no result: B2AR arrestin)
CCOc1cc(CNCc2ccccc2)ccc1OCc1ccc(Cl)cc1	none
O=C(OCC(=O)c1c[nH]c2ccccc12)c1cccc([N+](=O)[O-])c1	none
CCCC[C@@]1(C2CCCC2)Cc2cc(OCC(=O)O)c(Cl)c(Cl)c2C1=O	EPAC2 antag 45µM
CCN(CC1COc2ccccc2O1)C(=O)CN1C(=O)NC(C)(c2ccc(C)cc2)C1=O (stereo unspecified)	EPAC1 agonist 56µM
O=C(Nc1ccc(S(=O)(=O)Nc2nccs2)cc1)c1cc(-c2ccccn2)nc2ccccc12	EPAC1 antagonist 71µM
COc1ccc(C2CCCCCN2C(=O)C2CCN(S(=O)(=O)c3cccc(C(C)=O)c3)CC2)cc1 (stereo unspecified)	none (no result: B2AR arrestin)
O=C(Nc1ccc(S(=O)(=O)Nc2nccs2)cc1)c1cc(-c2ccccc2Cl)nc2ccccc12	none
Cc1ccc(NC(=O)CN(C)C(=O)c2ccc(Sc3nncn3C)c([N+](=O)[O-])c2)cc1	none
O=C(CSc1nc2ccsc2c(=O)n1CC1CCC(C(=O)O)CC1)c1ccc(Cl)cc1 (stereo unspecified)	EPAC1 agonist inconclusive, EPAC1 antagonist 56µM
CCc1nnc(N2C(=O)c3ccccc3C2(O)c2ccccc2)s1 (stereo unspecified)	none
O=C(CCCOc1ccc(Br)cc1)Nc1nnc(C2CC2)s1	none
COc1ccc(C(=O)C=Cc2ccc(OCc3ccccc3)c(OC)c2)cc1OC	none (no result: B2AR arrestin)
COc1cccc2cc(C(C)N(CCCN3CCOCC3)C(=S)Nc3cccc(C)c3)oc12 (stereo unspecified)	EPAC1 antagonist 56.2µM
CN(CCO)c1nc(N)c2c(N)nc3c(c2c1C#N)CC(=O)N3C1CCCC1	none (no result: EPAC1 agonist, EPAC2 ag, EPAC1 antagonist, EPAC2 antag)
Cn1c(SCC(=O)Nc2cccc(C(=O)O)c2)nnc1-c1cc2cc(Br)ccc2o1	EPAC1 agonist 63µM, EPAC1 antagonist 35µM
O=C(CSc1nc(O)cc(=O)n1-c1ccccc1)Nc1ccc2c3c(cccc13)CC2	EPAC1 antagonist 79µM
Oc1cc(-n2cccn2)c(O)cc1-n1cccn1	none
CCOc1cc(/C=C2/SC(=S)NC2=O)ccc1OC(=O)c1ccco1	EPAC1 antagonist 35.5µM, EPAC2 antag 35.5µM
O=C(O)COc1c(Cl)cc(/C=C2\NC(=O)NC2=O)cc1Br	none
CCn1c(CNC(=O)c2ccc(Cl)cc2)nnc1SCC(=O)NC1=NCCS1	none
CC1CCN(c2ccc3c(c2)S(=O)(=O)c2cccc(C(=O)NC[C@@H]4CCCO4)c2C3=O)CC1	EPAC2 ag 112µM
O=c1oc(-c2ccccc2)c(-c2ccccc2)c2ccccc12	EPAC2 antag 45µM (no result: B2AR arrestin)
O=C(CSc1nc(-c2ccccc2)nc2ccccc12)Nc1cccc(C(=O)O)c1	none
CC(=O)N1C=CN(C(C)=O)C(c2cn(C)c3ccccc23)C1c1cn(C)c2ccccc12 (stereo unspecified)	EPAC2 antag 56.2µM
COc1cccc(Nc2nnc(Cc3cccnc3)c3ccccc23)c1	none
Cc1ccccc1C1=C/C(=C(\SS/C(C(=O)c2ccc(OCC(=O)O)c(Cl)c2Cl)=C2\C=C(c3ccccc3C)SS2)C(=O)c2ccc(OCC(=O)O)c(Cl)c2Cl)SS1	EPAC1 antagonist 50µM, EPAC2 antag 71µM (no result: B2AR arrestin)
Cc1ccc(NC(=O)/C(C#N)=C(\N)C(Cl)(Cl)Cl)nc1	none
Cc1ccc2oc(=O)c(/C=C(\O)c3cccs3)nc2c1	EPAC2 ag 63µM
Cc1ccc(C(=O)NC(=S)N2CCCCCC2)cc1	none
CCOC(=O)/C(=C/c1ccc(N2CCC(c3ccccc3)=N2)cc1)C(C)=O	EPAC1 agonist inconclusive, EPAC2 ag 100µM
O=C(CSc1nc(-c2ccc(F)cc2)nc2ccc(F)cc12)Nc1cccc(C(=O)O)c1	EPAC1 antagonist 70.8µM
CCOC(=O)C1CCCN(C(=O)c2ccc3sccc3c2)CC1 (stereo unspecified)	none (no result: B2AR arrestin)

Bioassay records from PubChem.
